# Measured values published in PubChem BioAssay (NCATS).
# A number with no mark means an inactive call. Inconclusive results are not listed. Entries that show only a call come without a potency. Calls of active or inactive are those of the source. Unless noted, calls come from the whole dose curve; as a rule, active = well fitted curve in the direction sought with a large enough effect; inconclusive = small, poorly fitted or top-dose-only effect, or another doubt; inactive = no such curve, though single readings can be large; an effect the other way counts as inactive or inconclusive.
# How the values were obtained:
# [1] = biological target: Luciferin 4-monooxygenase (Photinus pyralis) (UniProt P08659); test: Biochemical firefly luciferase enzyme assay for NPC (AID 624030); note: nearly all actives have a fitted effect of over 70% in size; note: potency is the fitted concentration of half-maximal effect; settings: purified P. pyralis luciferase, luminescence, 5 min; series mostly up to 58.6 µM
# Chain of Luciferin 4-monooxygenase (Photinus pyralis) (P08659 whole entry, looked up): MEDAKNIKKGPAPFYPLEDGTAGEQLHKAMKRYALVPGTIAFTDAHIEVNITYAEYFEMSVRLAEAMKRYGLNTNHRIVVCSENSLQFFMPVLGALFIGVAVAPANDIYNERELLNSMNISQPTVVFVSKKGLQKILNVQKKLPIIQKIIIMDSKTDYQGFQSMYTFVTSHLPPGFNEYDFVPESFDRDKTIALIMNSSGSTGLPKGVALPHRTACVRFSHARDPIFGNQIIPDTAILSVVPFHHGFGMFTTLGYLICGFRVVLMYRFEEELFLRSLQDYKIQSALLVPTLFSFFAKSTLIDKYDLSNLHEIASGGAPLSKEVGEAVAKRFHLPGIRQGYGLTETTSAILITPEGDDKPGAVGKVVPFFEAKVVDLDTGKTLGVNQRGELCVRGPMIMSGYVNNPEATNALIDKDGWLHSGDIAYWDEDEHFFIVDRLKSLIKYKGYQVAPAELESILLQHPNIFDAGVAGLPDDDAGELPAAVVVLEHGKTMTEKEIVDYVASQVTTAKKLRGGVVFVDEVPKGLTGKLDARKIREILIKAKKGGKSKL
# In short: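 Purified P. pyralis luciferase at 10 nM in 50 mM Tris Acetate (final), luminescence read within 5 minutes of enzyme addition to compounds. Activity normalised to PTC124 versus DMSO; concentration-response curves classed by r2, magnitude and activity.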
# [2] = S16 Schwann cell PMP22 intronic element firefly luciferase assay (AID 624032); settings: S16 rat Schwann cells, PMP22 element FLuc, 24 h; series mostly up to 57.5 µM; note: nearly all actives have a fitted effect of over 30% in size; note: potency is the fitted concentration of half-maximal effect
# In short: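 Rat S16 Schwann cells stably carrying firefly luciferase driven by a PMP22 intronic element, in 10% FBS, treated 24 h at 37 C. ONE-Glo luminescence normalized to PTC124 control and DMSO (0%); curves classed by r2, magnitude and activity.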
# [3] = S16 Schwann cell PMP22 intronic element beta-lactamase assay (AID 624044; calls by dose curve; note: nearly all actives have a fitted effect of over 15% in size; note: potency is the fitted concentration of half-maximal effect); settings: S16 rat Schwann cells, PMP22 element beta-lactamase FRET, 24 h; ratio activity, negative = inhibition: at 38.3 µM (top of the series) unless noted
# In short: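 Beta-lactamase reporter under a PMP22 intronic regulatory element in stable S16 rat Schwann cells; 24 h compound exposure. 460 nm blue signal normalized between DMSO (0%) and potassium clavulanate, with 535 nm FRET tracking viability; curves classed by r2 and response.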
# [4] = qHTS assay for small molecule agonists of the antioxidant response element (ARE) signaling pathway (AID 651741; active = well fitted activation curve with a large enough effect in the signal ratio; the % refers to the signal ratio); settings: HepG2 ARE-bla reporter, beta-lactamase FRET ratio, 16 h; series mostly up to 96 µM
# In short: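 Stably integrated ARE-beta-lactamase reporter HepG2 cells; 16 h compound incubation, 37 C; LiveBLAzer FRET substrate 2 h at room temperature; fluorescence intensity.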
# [5] = qHTS assay for small molecule activators of the nuclear factor-kappa B (NF-kB) signaling pathway (AID 651749; active = well fitted activation curve with a large enough effect in the signal ratio; the % refers to the signal ratio); settings: NF-kB-bla ME-180 cells, beta-lactamase FRET ratio, 16 h; active compounds read high
# In short: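 In this qHTS format, compounds acting as activators increase NF-kB-driven beta-lactamase in ME-180 cells, measured as disrupted FRET after 16 hr exposure at 37C and 5% CO2.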
# [6] = qHTS assay for small molecule disruptors of the mitochondrial membrane potential - 1 hr assay (AID 651754; calls by dose curve; note: nearly all actives have a fitted effect of over 35% in size); settings: series mostly up to 92.2 µM
# In short: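 Loss of mitochondrial potential shifts the cationic dye from red mitochondrial aggregates to green cytoplasmic monomers. Cells (HepG2) are treated with compound for 1 hr before a 30 min dye incubation at 37C.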
# [7] = qHTS assay for small molecule disruptors of the mitochondrial membrane potential - 5 hr assay (AID 651755; calls by dose curve; note: nearly all actives have a fitted effect of over 40% in size); settings: JC-1-type ratio dye; series mostly up to 92.2 µM
# In short: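 Read-out: ratiometric Mito-MPS fluorescence, green monomer (ex 490/em 535) vs red mitochondrial aggregate (ex 540/em 590). HepG2 cells treated 5 hr at 37C before 30 min dye loading.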
# [8] = biological target: Tumor necrosis factor (Homo sapiens) (UniProt P01375); test: qHTS assay to identify small molecules that stimulate Tumor Necrosis Factor-alpha (TNF-alpha) secretion (AID 651757; active = well fitted curve in the direction sought with a large enough effect in the signal ratio; the % refers to the signal ratio); settings: Human cells, HTRF 665/615 ratio; series mostly up to 92.2 µM
# Chain of Tumor necrosis factor (Homo sapiens) (P01375 whole entry, looked up): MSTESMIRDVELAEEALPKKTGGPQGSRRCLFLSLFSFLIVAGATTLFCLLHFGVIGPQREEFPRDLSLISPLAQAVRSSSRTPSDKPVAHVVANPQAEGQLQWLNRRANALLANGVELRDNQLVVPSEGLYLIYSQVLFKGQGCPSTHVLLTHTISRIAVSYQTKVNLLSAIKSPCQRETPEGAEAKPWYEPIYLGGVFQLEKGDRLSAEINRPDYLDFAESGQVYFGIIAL
# In short: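 Human monocytic THP-1 cells are plated, treated with compound and held at 37 C for 17 hrs. Labeled anti-TNF-alpha antibody mixture is then added; after 3 hr at room temperature, TR-FRET signal reports secreted TNF-alpha.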
# [9] = qHTS assay for environmental chemicals that activate the Aryl hydrocarbon Receptor (AhR) signaling pathway (AID 651777); settings: 1A2-DRE human hepatoma cells, luciferase, 24 h; activation: active compounds read high; note: nearly all actives have a fitted effect of over 15% in size
# In short: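 Human hepatoma 1A2-DRE cells stably carrying a DRE/CYP1A2 promoter–luciferase reporter, 1,200 cells/well, exposed to compound 24 hr at 37 C. Luciferase read by One-Glo luminescence after 30 min at room temperature; increased signal marks AhR activation.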
# [10] = biological target: Peroxisome proliferator-activated receptor alpha (Homo sapiens) (UniProt Q07869); test: qHTS assay for small molecule agonists of the peroxisome proliferator-activated receptor alpha (PPARalpha) signaling pathway (AID 651778); settings: PathHunter PPARalpha complementation, chemiluminescence, 6 h; active compounds read high
# Chain of Peroxisome proliferator-activated receptor alpha (Homo sapiens) (Q07869 whole entry, looked up, the tested form may be a part): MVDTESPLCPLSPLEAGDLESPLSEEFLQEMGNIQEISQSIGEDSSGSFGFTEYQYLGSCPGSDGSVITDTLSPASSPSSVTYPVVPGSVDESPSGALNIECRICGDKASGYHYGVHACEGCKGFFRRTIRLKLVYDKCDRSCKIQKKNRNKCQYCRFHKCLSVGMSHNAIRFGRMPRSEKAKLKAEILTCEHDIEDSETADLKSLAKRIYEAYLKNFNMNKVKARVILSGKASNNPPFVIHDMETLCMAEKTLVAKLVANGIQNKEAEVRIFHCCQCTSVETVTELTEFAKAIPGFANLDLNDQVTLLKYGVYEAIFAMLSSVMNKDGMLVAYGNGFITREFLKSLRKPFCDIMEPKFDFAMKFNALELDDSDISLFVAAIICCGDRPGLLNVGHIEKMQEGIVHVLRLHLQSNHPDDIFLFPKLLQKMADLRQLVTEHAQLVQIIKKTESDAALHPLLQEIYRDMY
# In short: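 Enzyme-fragment complementation assay in which ligand-bound PPARalpha translocates and forms an active enzyme that generates chemiluminescence. Cells were plated overnight, exposed to compound for 6 hr at 37 C, and then given detection reagent for 60 min at room temperature.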
# [11] = biological target: Nuclear receptor ROR-gamma (Homo sapiens) (UniProt P51449); test: qHTS assay for small molecule antagonists of the retinoid-related orphan receptor gamma (ROR-gamma) signaling pathway (AID 651802); settings: ROR-gamma antagonist cell reporter assay; series mostly up to 92.2 µM;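 note: CHO cells with doxycycline-induced ROR-gamma expression; nearly all actives have a fitted effect of over 60% in size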
# Chain of Nuclear receptor ROR-gamma (Homo sapiens) (P51449 whole entry, looked up): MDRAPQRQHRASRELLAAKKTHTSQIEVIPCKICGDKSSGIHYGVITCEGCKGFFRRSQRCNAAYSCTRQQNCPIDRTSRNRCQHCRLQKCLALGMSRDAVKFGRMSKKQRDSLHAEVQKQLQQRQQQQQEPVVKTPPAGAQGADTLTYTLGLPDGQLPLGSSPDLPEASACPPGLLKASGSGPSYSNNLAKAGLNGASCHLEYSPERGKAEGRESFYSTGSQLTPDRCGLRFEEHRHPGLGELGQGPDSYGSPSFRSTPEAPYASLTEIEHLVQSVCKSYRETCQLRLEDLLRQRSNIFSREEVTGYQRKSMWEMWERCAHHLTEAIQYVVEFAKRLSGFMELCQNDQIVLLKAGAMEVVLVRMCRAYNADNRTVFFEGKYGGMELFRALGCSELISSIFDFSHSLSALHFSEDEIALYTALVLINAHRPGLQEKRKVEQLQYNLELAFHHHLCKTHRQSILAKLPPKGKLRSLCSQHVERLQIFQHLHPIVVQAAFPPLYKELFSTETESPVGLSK
# In short: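 Steps: cells dispensed; compound or DMSO transferred by pin tool; doxycycline added to induce the ROR response element-driven luciferase; plates held 16hr at 37C; ONE-Glo added and luminescence measured.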
# [12] = S16 Schwann cell viability assay (CellTiter-Glo assay) (AID 624031); settings: S16 rat Schwann cells viability, 24 h; series mostly up to 57.5 µM;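 note: cellular ATP luminescence as a viability measure; nearly all actives have a fitted effect of over 70% in size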
# In short: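 Native S16 rat Schwann cells, 500-750 cells/well in DMEM with 10% FBS, dosed with compound after overnight culture and incubated 24h at 37 degree Celsius/5% CO2. Viability by CellTiter-Glo luminescence; % activity normalized to no-cell wells and DMSO-treated cells.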
structure (smiles),measurement,setting,value
CN(C)CCC=C1c2ccccc2C(C)(C)c2ccccc21,Potency,[1],inactive
same,Potency,[2],inactive
same,"ratio activity, negative = inhibition",[3],-0.444%
O=P(O)(O)CP(=O)(O)O,Potency,[1],inactive
same,Potency,[2],inactive
FC(F)(F)C(F)(F)C(F)(F)C(F)(F)C(F)(F)C(F)(F)F,Potency,[1],inactive
same,Potency,[2],inactive
Cc1cc(C(=O)NCCc2ccc(S(=O)(=O)NC(=O)NN3CCCCCC3)cc2)no1,Potency,[1],inactive
same,Potency,[2],inactive
C=CC(=O)O,Potency,[1],inactive
same,Potency,[2],inactive
same,"ratio activity, negative = inhibition",[3],-7.38%
O=C(/C=C/c1cccc(F)c1)NC1CC1,Potency,[1],inactive
same,Potency,[2],inactive
same,"ratio activity, negative = inhibition",[3],2.97%
COc1cc(NCCCC(C)N)c2ncccc2c1 (stereo not given),Potency,[1],inactive
same,Potency,[2],6.42 µM (active)
COC(=O)[C@@H](N)CS,Potency,[1],inactive
same,Potency,[2],inactive
CCOC(=S)SSC(=S)OCC,Potency,[1],inactive
same,Potency,[2],inactive
CCCCC/C=C\C/C=C\C/C=C\CCCCC(=O)O,Potency,[1],inactive
same,Potency,[2],inactive
same,"ratio activity, negative = inhibition",[3],-14.4%
c1ccc2c(c1)OCC(CN1CCCCC1)O2 (stereo not given),Potency,[1],inactive
same,Potency,[2],inactive
same,"ratio activity, negative = inhibition",[3],1.83%
O=C(O)CCC/C=C\C[C@@H]1[C@@H](/C=C/[C@@H](O)COc2cccc(C(F)(F)F)c2)[C@H](O)C[C@@H]1O,Potency,[1],inactive
same,Potency,[2],inactive
same,"ratio activity, negative = inhibition",[3],4.13%
Cc1cc(C)c(NC(=O)C[C@H](CC(=O)O)c2cccc3ccccc23)c(C(=O)N2CCC3(CCCC3)CC2)c1,Potency,[1],inactive
same,Potency,[2],inactive
CC(=O)Nc1ccc(NC(=S)NC(=O)c2ccc(C(C)(C)C)cc2)cc1,Potency,[1],inactive
same,Potency,[2],inactive
same,Potency,[3],7.94 µM (active)
CC/C=C\C/C=C\C/C=C\C/C=C\C/C=C\C/C=C\CCC(=O)O,Potency,[1],inactive
same,Potency,[2],inactive
same,"ratio activity, negative = inhibition",[3],0.57%
Nc1ncnc2c1ncn2CCOCP(=O)(O)O,Potency,[1],inactive
same,Potency,[2],inactive
same,"ratio activity, negative = inhibition",[3],0.57%
OC1OC[C@@H](O)[C@H](O)[C@@H]1O (stereo not given in full),Potency,[1],inactive
same,Potency,[2],inactive
same,"ratio activity, negative = inhibition",[3],0.472%
CCN(CC)CCC(=O)N1c2ccccc2Sc2ccc(Cl)cc21,Potency,[1],inactive
same,Potency,[2],10.2 µM (active)
CC1C(=O)CC2C3(C)CCC2(C(C)C(=O)O)C(=O)C13 (stereo not given),Potency,[1],inactive
same,Potency,[2],inactive
CN(C)c1ccc(C(=C2C=CC(=[N+](C)C)C=C2)c2c(O)c(S(=O)(=O)[O-])cc3cc(S(=O)(=O)O)ccc23)cc1,Potency,[1],14.4 µM (active)
same,Potency,[2],36.1 µM (active)
CC(=O)N=c1sc(S(N)(=O)=O)nn1C,Potency,[1],inactive
same,Potency,[2],inactive
N=C(N)n1cccn1,Potency,[1],inactive
same,Potency,[2],inactive
same,"ratio activity, negative = inhibition",[3],-0.887%
Cc1cc(-c2ccc(N=Nc3c(S(=O)(=O)O)cc4cc(S(=O)(=O)O)cc(N)c4c3O)c(C)c2)ccc1N=Nc1c(S(=O)(=O)O)cc2cc(S(=O)(=O)O)cc(N)c2c1O,Potency,[1],9.07 µM (active)
same,Potency,[2],12.8 µM (active)
same,"ratio activity, negative = inhibition",[3],8.59%
CC(C)OC(=O)Nc1ccc2nc(-c3cscn3)[nH]c2c1,Potency,[1],9.07 µM (active)
same,Potency,[2],inactive
CC[C@H]1OC(=O)[C@H](C)[C@@H](O[C@H]2C[C@@](C)(OC)[C@@H](O)[C@H](C)O2)[C@H](C)[C@@H](O[C@@H]2O[C@H](C)C[C@H](N(C)C)[C@H]2O)[C@](C)(O)C[C@@H](C)CN(C)[C@H](C)[C@@H](O)[C@]1(C)O,Potency,[1],inactive
same,Potency,[2],inactive
same,"ratio activity, negative = inhibition",[3],-5.31%
same,Potency,[4],inactive
same,activation,[5],-0.197%
same,Potency,[6],inactive
same,Potency,[7],inactive
same,Potency,[8],inactive
same,activation,[9],0.789%
same,max response,[10],-5.78%
same,Potency,[11],inactive
S=C1SCN(Cc2ccccc2)CN1Cc1ccccc1,Potency,[1],inactive
same,Potency,[2],14.4 µM (active)
same,"ratio activity, negative = inhibition",[3],-11.2%
C=CCN1CCCC1CNC(=O)c1cc(S(N)(=O)=O)cc(OC)c1OC (stereo not given),Potency,[1],inactive
same,Potency,[2],inactive
same,"ratio activity, negative = inhibition",[3],1.62%
CC(C)(Oc1ccc(C2CCCc3ccccc32)cc1)C(=O)O (stereo not given),Potency,[1],inactive
same,Potency,[2],inactive
same,"ratio activity, negative = inhibition",[3],-0.979%
CCN(CC)CCOC(=O)c1cccnc1,Potency,[1],inactive
same,Potency,[2],inactive
same,"ratio activity, negative = inhibition",[3],2.66%
C=CCCCCCCCCC(=O)OC,Potency,[1],inactive
same,Potency,[2],inactive
same,"ratio activity, negative = inhibition",[3],-14.3%
CC(CNC(=O)c1cccnc1)NC(=O)c1cccnc1 (stereo not given),Potency,[12],inactive
same,Potency,[2],inactive
O=C(Nc1ccc(O)cc1)c1ccccc1O,Potency,[12],inactive
same,Potency,[2],inactive
CN(C)CCOc1ccc(/C(=C(/CCCl)c2ccccc2)c2ccccc2)cc1,Potency,[1],inactive
same,"ratio activity, negative = inhibition",[3],-1.5%
CC1(C)S[C@@H]2[C@H](NC(=O)C3(N)CCCCC3)C(=O)N2[C@H]1C(=O)O,Potency,[12],inactive
same,Potency,[2],inactive
C[C@@](Cc1ccc(O)c(O)c1)(NN)C(=O)O,Potency,[12],inactive
